This passage reports double positive events and percent response (vesicle binding) results from PubChem BioAssay AID2810 (NMMLSC, 2010).

This test can be described thus: modulators of CD8 T cell-vesicle binding, confirmation, cherry-picked primary hits, two concentrations (AID 2810).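 On percent response (vesicle binding): ratio of mean FL2 vesicle stain of CD8+ cells to that row's control.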 The following applies: 2C CD8+ T cell-vesicle binding, flow cytometry; for double positive events: CD8+/vesicle+ events.
The mark [1] stands for this setting: at 15.4 µM, stronger effect = lower value.

Molecules are shown by their SMILES. Hit rate of the full screen: of about 1,200 compounds, about 65 (5%) were called active. This is one part of a sample in which actives are shown more often than they occur.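 How the source made its calls: active means at either tested dose, response and 90th-percentile vesicle-stain brightness of CD8 cells under set limits and under 9% cells vesicle-bound; inactive means the rest.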

In the case of `NC(=O)NC(=O)COC(=O)CN1C(=O)C2CCCCC2C1=O` (stereo not drawn), the double positive events came out at 15.9% (at 7.7 µM) and 33.3% under setting [1]. For the same compound, the percent response (vesicle binding) by setting is: under setting [1], 345% (inactive); (response, at 7.7 µM) 151%.
Turning to `CCc1noc(C)c1C(=O)OC(C)C(=O)Nc1ccc2c(c1)OCO2` (stereo not drawn), the double positive events came to 32.8% (at 7.7 µM) and 2.5% under setting [1]. Also, the percent response (vesicle binding) runs as follows: under setting [1], 22% (active); (response, at 7.7 µM) 329%.
Consider `CCC1(C)NC(=O)N(CC(=O)N2N=C(c3ccccc3)CC2c2ccc(OC)cc2)C1=O` (stereo not drawn), for which the double positive events by setting is: (at 7.7 µM) 9.6%; under setting [1], 30.9%. Also, the percent response (vesicle binding) under setting [1] was 413% (inactive) and the percent response (vesicle binding) (response, at 7.7 µM) was determined as 134%.
In the case of `Cc1sc(NC(=O)CN2CCOCC2)c(C#N)c1C`, the double positive events reads like this: (at 7.7 µM) 10.4%; under setting [1], 29%. In addition, the percent response (vesicle binding) under setting [1] was 344% (inactive) and the percent response (vesicle binding) (response, at 7.7 µM) is 364%.
With `CC1CC(C)(C)NC(=S)N1CC(=O)NCc1ccccc1Cl` (stereo not drawn), the double positive events reads like this: (at 7.7 µM) 8.8%; under setting [1], 18.9%. Also, the percent response (vesicle binding) runs as follows: under setting [1], 506% (inactive); (response, at 7.7 µM) 79.3%.
Turning to `CCOc1ccc(CCNC(=O)CCS(=O)(=O)c2ccc(C)cc2)cc1OCC`, the double positive events reads like this: (at 7.7 µM) 12.8%; under setting [1], 11.7%. The percent response (vesicle binding) is, setting by setting: under setting [1], 215% (inactive); (response, at 7.7 µM) 177%.
For `CCc1c(C)nc(SCC(=O)Nc2nc(-c3ccc(OC)cc3)cs2)[nH]c1=O`, the double positive events was 33.4% (at 7.7 µM) and 10.4% under setting [1]. The percent response (vesicle binding) is, setting by setting: under setting [1], 192% (inactive); (response, at 7.7 µM) 289%.
The matching figures for `COc1cc(OC)cc(C(=O)NC(C(=O)Nc2ccc3c(c2)CCC3)C(C)C)c1` (stereo not drawn): 8.9%, 21%, 368% (inactive) and 147%.
As to `CCOC(=O)c1c(C=O)c2ccccc2n1CC`, the double positive events was 17.9% (at 7.7 µM) and 3% under setting [1]. For the same compound, the percent response (vesicle binding) runs as follows: under setting [1], 28.6% (active); (response, at 7.7 µM) 287%.
`COc1ccc(OC)c(C(c2nnnn2CCC(C)C)N2CCN(C(=O)c3ccco3)CC2)c1` (stereo not drawn): the double positive events was determined as 33.6% (at 7.7 µM) and 30.5% under setting [1]. Further, the percent response (vesicle binding) is, setting by setting: under setting [1], 242% (inactive); (response, at 7.7 µM) 208%.
In the case of `COc1ccc(S(=O)(=O)N(C)C[C@H]2Oc3ccc(NC(=O)C4CC4)cc3C(=O)N([C@H](C)CO)C[C@@H]2C)cc1`, the double positive events is 5.6% (at 7.7 µM) and 16.6% under setting [1]. The percent response (vesicle binding) was 189% (inactive) under setting [1] and 102% (response, at 7.7 µM).
The matching figures for `c1csc(-c2nc3ccccc3[nH]2)c1`: 38.6%, 18.6%, 255% (inactive) and 233%.
